Results: PubChem BioAssay AID1159580 (chemical genetic matrix, 2015)
Out of some 5,500 compounds screened, about 2,000 (36%) were called active. About 18% were inconclusive and are not listed. Cut-off read from the data, not from the text of the source: active = normalized growth mostly below about 0.91 (no sharp cut-off); inconclusive = no clear call, values can overlap the other calls; inactive = mostly above about 0.92. This is one part of the list.

Assay: chemical genetic growth profiling, strain panel (AID 1159580);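 note: tested at 20 µM; growth read once vehicle control cultures reached saturation at 30 °C; 1 = growth at the plate median or of vehicle wells; lower values mean less growth of the strain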
Conditions: growth OD

Measured: normalized growth

CCOP(=S)(OCC)SCCSCC
inactive: S. cerevisiae deletion strains, locus YAL013W, strain DEP1, active compounds read low 0.992 | S. cerevisiae deletion strains, locus YBR021W, strain FUR4, active compounds read low 1 | S. cerevisiae deletion strains, locus YBR229C, strain ROT2, active compounds read low 0.955 | S. cerevisiae deletion strains, locus YCL029C, strain bik1, active compounds read low 0.977 | S. cerevisiae deletion strains, locus YDL035C, strain GPR1, active compounds read low 0.964 | S. cerevisiae deletion strains, locus YDL074C, strain BRE1, active compounds read low 0.896 | S. cerevisiae deletion strains, locus YDL101C, strain DUN1, active compounds read low 0.977 | S. cerevisiae deletion strains, locus YDL134C, strain PPH21, active compounds read low 0.983 | S. cerevisiae deletion strains, locus YDL185W, strain tfp1, active compounds read low 0.956 | S. cerevisiae deletion strains, locus YDL192W, strain arf1, active compounds read low 0.981 | S. cerevisiae deletion strains, locus YDR101C, strain arx1, active compounds read low 0.991 | S. cerevisiae deletion strains, locus YDR150W, strain NUM1, active compounds read low 0.975 | S. cerevisiae deletion strains, locus YDR162C, strain NBP2, active compounds read low 0.967 | S. cerevisiae deletion strains, locus YDR318W, strain mcm21, active compounds read low 0.97 | S. cerevisiae deletion strains, locus YDR388W, active compounds read low 0.984 | S. cerevisiae deletion strains, locus YDR502C, strain sam2, active compounds read low 0.986 | S. cerevisiae deletion strains, locus YEL061C, strain CIN8, active compounds read low 0.983 | S. cerevisiae deletion strains, locus YER110C, active compounds read low 0.985 | S. cerevisiae deletion strains, locus YER155C, strain BEM2, active compounds read low 0.989 | S. cerevisiae deletion strains, locus YER167W, strain BCK2, active compounds read low 0.992 | S. cerevisiae deletion strains, locus YGL078C, strain dbp3, active compounds read low 0.996 | S. cerevisiae deletion strains, locus YGL086W, strain mad1, active compounds read low 0.991 | S. cerevisiae deletion strains, locus YGL248W, strain PDE1, active compounds read low 0.972 | S. cerevisiae deletion strains, locus YGR078C, strain PAC10, active compounds read low 0.965 | S. cerevisiae deletion strains, locus YGR135W, strain pre9, active compounds read low 0.982 | S. cerevisiae deletion strains, locus YGR229C, strain SMI1, active compounds read low 0.968 | S. cerevisiae deletion strains, locus YGR252W, strain gcn5, active compounds read low 0.992 | S. cerevisiae deletion strains, locus YHR030C, strain SLT2, active compounds read low 0.992 | S. cerevisiae deletion strains, locus YHR079C, strain IRE1 (second series), active compounds read low 0.997 | S. cerevisiae deletion strains, locus YHR094C, strain hxt1, active compounds read low 0.991 | S. cerevisiae deletion strains, locus YHR129C, strain ARP1, active compounds read low 0.976 | S. cerevisiae deletion strains, locus YHR200W, strain rpn10, active compounds read low 0.994 | S. cerevisiae deletion strains, locus YIL066C, strain RNR3, active compounds read low 0.977 | S. cerevisiae deletion strains, locus YIL073C, strain SPO22, active compounds read low 0.982 | S. cerevisiae deletion strains, locus YIL125W, strain kgd1, active compounds read low 0.975 | S. cerevisiae deletion strains, locus YIR030C, strain dcg1, active compounds read low 0.996 | S. cerevisiae deletion strains, locus YJL095W, strain BCK1, active compounds read low 0.97 | S. cerevisiae deletion strains, locus YJL134W, strain LCB3, active compounds read low 0.98 | S. cerevisiae deletion strains, locus YJL168C, strain set2, active compounds read low 0.992 | S. cerevisiae deletion strains, locus YJL187C, strain SWE1 (second series), active compounds read low 0.979 | S. cerevisiae deletion strains, locus YJR043C, strain POL32, active compounds read low 0.991 | S. cerevisiae deletion strains, locus YJR075W, strain HOC1, active compounds read low 0.961 | S. cerevisiae deletion strains, locus YKL009W, strain mrt4, active compounds read low 0.944 | S. cerevisiae deletion strains, locus YKL068W, active compounds read low 0.977 | S. cerevisiae deletion strains, locus YKL085W, strain MDH1 (second series), active compounds read low 0.979 | S. cerevisiae deletion strains, locus YKL085W, strain MDH1, active compounds read low 0.979 | S. cerevisiae deletion strains, locus YKL190W, strain CNB1, active compounds read low 0.964 | S. cerevisiae deletion strains, locus YKR001C, strain vps1, active compounds read low 0.976 | S. cerevisiae deletion strains, locus YLR039C, strain RIC1, active compounds read low 0.937 | S. cerevisiae deletion strains, locus YLR058C, strain SHM2, active compounds read low 0.972 | S. cerevisiae deletion strains, locus YLR102C, strain apc9, active compounds read low 0.988 | S. cerevisiae deletion strains, locus YLR262C, strain YPT6, active compounds read low 0.878 | S. cerevisiae deletion strains, locus YLR268W, strain sec22, active compounds read low 0.975 | S. cerevisiae deletion strains, locus YLR330W, strain CHS5, active compounds read low 0.974 | S. cerevisiae deletion strains, locus YLR342W, strain FKS1 (second series), active compounds read low 1.03 | S. cerevisiae deletion strains, locus YLR371W, strain rom2, active compounds read low 0.999 | S. cerevisiae deletion strains, locus YLR418C, strain cdc73, active compounds read low 0.947 | S. cerevisiae deletion strains, locus YML016C, strain PPZ1, active compounds read low 0.982 | S. cerevisiae deletion strains, locus YML032C, strain rad52, active compounds read low 0.99 | S. cerevisiae deletion strains, locus YML124C, strain tub3, active compounds read low 0.995 | S. cerevisiae deletion strains, locus YMR078C, strain ctf18, active compounds read low 0.978 | S. cerevisiae deletion strains, locus YMR223W, strain ubp8, active compounds read low 0.992 | S. cerevisiae deletion strains, locus YMR263W, strain SAP30, active compounds read low 0.975 | S. cerevisiae deletion strains, locus YMR307W, strain GAS1, active compounds read low 1.04 | S. cerevisiae deletion strains, locus YNL067W, strain RPL9B, active compounds read low 0.972 | S. cerevisiae deletion strains, locus YNL128W, strain TEP1, active compounds read low 0.945 | S. cerevisiae deletion strains, locus YNL153C, strain GIM3, active compounds read low 0.978 | S. cerevisiae deletion strains, locus YNL233W, strain BNI4, active compounds read low 0.99 | S. cerevisiae deletion strains, locus YNL250W, strain rad50, active compounds read low 0.979 | S. cerevisiae deletion strains, locus YNL271C, strain bni1, active compounds read low 0.994 | S. cerevisiae deletion strains, locus YNL298W, strain CLA4, active compounds read low 0.982 | S. cerevisiae deletion strains, locus YNL307C, strain MCK1, active compounds read low 0.993 | S. cerevisiae deletion strains, locus YNL322C, strain KRE1, active compounds read low 0.976 | S. cerevisiae deletion strains, locus YNR052C, strain pop2, active compounds read low 0.998 | S. cerevisiae deletion strains, locus YOL006C, strain TOP1, active compounds read low 0.846 | S. cerevisiae deletion strains, locus YOL012C, strain htz1 0.792 | S. cerevisiae deletion strains, locus YOL147C, strain pex11, active compounds read low 0.991 | S. cerevisiae deletion strains, locus YOR061W, strain CKA2, active compounds read low 0.96 | S. cerevisiae deletion strains, locus YOR069W, strain VPS5, active compounds read low 0.997 | S. cerevisiae deletion strains, locus YOR136W, strain idh2, active compounds read low 0.995 | S. cerevisiae deletion strains, locus YOR144C, strain elg1, active compounds read low 0.99 | S. cerevisiae deletion strains, locus YOR184W, strain ser1, active compounds read low 0.956 | S. cerevisiae deletion strains, locus YOR316C, strain cot1, active compounds read low 0.973 | S. cerevisiae deletion strains, locus YPL055C, strain LGE1, active compounds read low 0.949 | S. cerevisiae deletion strains, locus YPL241C, strain CIN2, active compounds read low 0.976 | S. cerevisiae deletion strains, locus YPR119W, strain clb2, active compounds read low 0.99 | S. cerevisiae deletion strains, locus YPR141C, strain kar3, active compounds read low 0.968 | S. cerevisiae deletion strains, locus YPR163C, strain tif3, active compounds read low 0.999 | S. cerevisiae deletion strains, locus YPR167C, strain met16, active compounds read low 0.988 | S. cerevisiae deletion strains, strain wtn01, active compounds read low 0.995 | S. cerevisiae strains, strain wild type, active compounds read low 0.979
